# Experimental data published in PubChem BioAssay AID2315 (National Center for Advancing Translational Sciences (NCATS), 2010).
# Among all 290,000 compounds or so, about 27,000 (9.3%) were called active. Only a selection was taken, and actives are over-represented in it overall. Values without a mark were called inactive. No stated cut-off is given here; in the data, active means inhibition mostly above about 28% (no sharp cut-off); inactive means mostly below about 43%.
# Assay: A qHTS for Small Molecule Inhibitors of Shiga Toxin; further: 0% is about no effect
# Conditions: Vero cells, Shiga toxin protein synthesis inhibition reporter; at 38.7 µM, hits give high values
row,SMILES,inhibition
1,O=c1ccc2cc(S(=O)(=O)NCCCc3ccccc3)ccc2[nH]1,3.55%
2,O=C(COc1nsnc1N1CCOCC1)Nc1ccccc1Cl,5.96%
3,COc1ccc(C)cc1NC(=O)Nc1ccccc1SC,-0.581%
4,O=c1oc2ccccc2cc1-c1cn(-c2ccccc2)c(=S)[nH]1,24.5%
5,Cc1ccccc1C(=O)N1CCC(C(=O)Nc2ccc(S(=O)(=O)N(C)C(C)C)cc2)CC1,24.6%
6,O=C(NC(Cc1ccc(O)cc1)C(=O)O)/C(=C/c1ccccc1)NC(=O)c1ccccc1 (stereo not given),8.2%
7,CCOCCCN(C)C1CCN(C(=O)c2oc3ccccc3c2NC(=O)Cc2cccc([N+](=O)[O-])c2)CC1,18.7%
8,COc1ccc(/C=N/Nc2cc(N3CCOCC3)nc(C)n2)c(OC)c1,6.01%
9,Cc1cccc(N=Nc2c(C)[nH]n(-c3ccccc3)c2=O)c1,-4.8%
10,CCc1nnc(NC(=O)CCCSc2nc3ccccc3[nH]2)s1,13.8%
11,O=C(Nc1ccccc1)c1cc2ccccc2[nH]1,116% (active)
12,COc1ccccc1N=Nc1c(O)[nH]c(=S)[nH]c1=O,29.2% (active)
13,CCc1ccc(CNC(=O)C2CC(=O)N(CCc3ccc(C)cc3)C2)cc1 (stereo not given),-9.66%
14,Cc1ccc2cc(C)c(N3CCN(c4ccc(F)cc4)CC3)nc2c1,27.6%
15,COc1ccc(C(=O)NCC(=O)N/N=C/c2cccnc2)cc1,-9.22%
16,Cc1ccc(Nc2nc(N)nc(CSc3nnc(C)s3)n2)cc1,97.7% (active)
17,COc1ccc(C(=O)Nc2nc(-c3ccc(OC)cc3)c(-c3ccc([N+](=O)[O-])cc3)s2)cc1,-3.81%
18,CCN(CC)c1ccc(C(=O)N/N=C/c2ccc(N3CCOCC3)cc2)cc1,-11.2%
19,CNC(=O)COC(=O)c1cc(-c2ccc(OC)cc2)nc2ccccc12,54.5% (active)
20,Cc1cccc(NC(=O)c2ccc3c(=O)n(CC4CCCO4)c(=S)[nH]c3c2)c1 (stereo not given),-1%
21,Cc1cc(Cl)ccc1OCCCC(=O)Nc1cccc(-n2cnnn2)c1,-13.8%
22,CCOc1ccc(OCC(=O)Nc2c3c(nn2C(C)(C)C)CS(=O)(=O)C3)cc1,-5.61%
23,CC(=O)Nc1ccc(NC(=O)CN2C(=O)COc3ccc(S(=O)(=O)N4CCCCC4)cc32)cc1,-6%
24,CC(C)[C@H](NC(=O)OCc1ccccc1)C(=O)OCc1ccccc1,25.1%
25,c1ccc(-c2nnc(SCc3nc4ccccc4[nH]3)o2)cc1,36.1%
